# According to the supplement of paper PMC8728848:
# The sample as a whole holds a higher share of the strongest signals than the screen did.
# Assays:
# Assay in all cases: glycan array binding signal (z-score within array); higher = stronger binding
# Details in all cases: glycan notation: IUPAC condensed, linker removed
# [1] = biological target: Fuc(a1-2)Gal(b1-3)GalNAc(a1-3)[Fuc(a1-2)]Gal(b1-4)Glc
# Procedure, shortened: (§1)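 From the Consortium for Functional Glycomics database, 3228 arrays were curated, keeping only those whose protein sequence was available. Binding is given as a within-array Z-score averaged across arrays sharing a protein sequence and across linkers. Negative Z-scores can be read as non-binding.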
# [2] = biological target: Fuc(a1-2)Gal(b1-3)GalNAc(b1-3)Gal
# Procedure, shortened: as §1
# Fuc(a1-2)Gal(b1-4)GlcNAc = biological target: Fuc(a1-2)Gal(b1-4)GlcNAc
# Procedure, shortened: as §1
# [3] = biological target: Fuc(a1-2)Gal(b1-4)GlcNAc(b1-6)GalNAc
# Procedure, shortened: as §1
# [4] = biological target: Fuc(a1-2)[Gal(a1-3)]Gal(b1-3)GlcNAc(b1-3)GalNAc
# Procedure, shortened: as §1
# [5] = biological target: Fuc(a1-2)[GalNAc(a1-3)]Gal(b1-4)Glc
# Procedure, shortened: as §1
# [6] = biological target: Fuc(a1-2)[GalNAc(b1-3)]Gal
# Procedure, shortened: as §1
# [7] = biological target: Fuc(a1-3)[Gal(b1-4)]GlcNAc(b1-2)Man(a1-3)[Fuc(a1-3)[Gal(b1-4)]GlcNAc(b1-2)Man(a1-6)]Man(b1-4)GlcNAc(b1-4)GlcNAc
# Procedure, shortened: as §1
# [8] = biological target: Gal(a1-3)Gal(b1-3)GlcNAc(b1-3)GalNAc
# Procedure, shortened: as §1
# [9] = biological target: Gal(b1-3)GlcNAc(a1-6)Gal(b1-4)GlcNAc
# Procedure, shortened: as §1
# [10] = biological target: Gal(b1-3)GlcNAc(b1-3)Gal(b1-4)Glc
# Procedure, shortened: as §1
# [11] = biological target: Gal(b1-3)GlcNAc(b1-3)Gal(b1-4)GlcNAc(b1-6)[Gal(b1-3)GlcNAc(b1-3)]Gal(b1-4)Glc
# Procedure, shortened: as §1
# [12] = biological target: Gal(b1-3)GlcNAc(b1-6)[Gal(b1-3)]GalNAc
# Procedure, shortened: as §1
# [13] = biological target: Gal(b1-3)[GlcNAc(b1-6)]GalNAc
# Procedure, shortened: as §1
# [14] = biological target: Gal(b1-4)GlcNAc(b1-2)[Gal(b1-4)GlcNAc(b1-4)]Man(a1-3)[GlcNAc(b1-4)][Gal(b1-4)GlcNAc(b1-2)[Gal(b1-4)GlcNAc(b1-6)]Man(a1-6)]Man(b1-4)GlcNAc(b1-4)GlcNAc
# Procedure, shortened: as §1
# [15] = biological target: Gal(b1-4)GlcNAc(b1-2)[Gal(b1-4)GlcNAc(b1-6)]Man(a1-6)[Gal(b1-4)GlcNAc(b1-2)Man(a1-3)]Man(b1-4)GlcNAc(b1-4)[Fuc(a1-6)]GlcNAc
# Procedure, shortened: as §1
# [16] = biological target: Gal(b1-4)GlcNAc(b1-3)Gal(b1-3)GlcNAc
# Procedure, shortened: as §1
# [17] = biological target: Gal(b1-4)GlcNAc(b1-3)Gal(b1-4)Glc
# Procedure, shortened: as §1
# [18] = biological target: Gal(b1-4)GlcNAc(b1-3)Gal(b1-4)GlcNAc(b1-2)Man(a1-3)[Gal(b1-4)GlcNAc(b1-3)Gal(b1-4)GlcNAc(b1-2)Man(a1-6)]Man(b1-4)GlcNAc(b1-4)[Fuc(a1-6)]GlcNAc
# Procedure, shortened: as §1
# [19] = biological target: Gal(b1-4)GlcNAc(b1-3)Gal(b1-4)GlcNAc(b1-3)Gal(b1-4)GlcNAc(b1-2)Man(a1-3)[Gal(b1-4)GlcNAc(b1-3)Gal(b1-4)GlcNAc(b1-3)Gal(b1-4)GlcNAc(b1-2)Man(a1-6)]Man(b1-4)GlcNAc(b1-4)[Fuc(a1-6)]GlcNAc
# Procedure, shortened: as §1
# [20] = biological target: Gal(b1-4)GlcNAc(b1-3)Gal(b1-4)GlcNAc(b1-3)Gal(b1-4)GlcNAc(b1-3)Gal(b1-4)GlcNAc(b1-2)Man(a1-3)[Gal(b1-4)GlcNAc(b1-3)Gal(b1-4)GlcNAc(b1-3)Gal(b1-4)GlcNAc(b1-3)Gal(b1-4)GlcNAc(b1-2)Man(a1-6)]Man(b1-4)GlcNAc(b1-4)[Fuc(a1-6)]GlcNAc
# Procedure, shortened: as §1
# [21] = biological target: Gal(b1-4)GlcNAc(b1-3)Gal(b1-4)GlcNAc(b1-3)Gal(b1-4)GlcNAc(b1-3)Gal(b1-4)GlcNAc(b1-3)Gal(b1-4)GlcNAc(b1-2)Man(a1-3)[Gal(b1-4)GlcNAc(b1-3)Gal(b1-4)GlcNAc(b1-3)Gal(b1-4)GlcNAc(b1-3)Gal(b1-4)GlcNAc(b1-3)Gal(b1-4)GlcNAc(b1-2)Man(a1-6)]Man(b1-4)GlcNAc(b1-4)[Fuc(a1-6)]GlcNAc
# Procedure, shortened: as §1
# [22] = biological target: Gal(b1-4)GlcNAc(b1-3)Gal(b1-4)GlcNAc(b1-3)Gal(b1-4)GlcNAc(b1-3)Gal(b1-4)GlcNAc(b1-3)Gal(b1-4)GlcNAc(b1-3)Gal(b1-4)GlcNAc(b1-2)Man(a1-3)[Gal(b1-4)GlcNAc(b1-3)Gal(b1-4)GlcNAc(b1-3)Gal(b1-4)GlcNAc(b1-3)Gal(b1-4)GlcNAc(b1-3)Gal(b1-4)GlcNAc(b1-3)Gal(b1-4)GlcNAc(b1-2)Man(a1-6)]Man(b1-4)GlcNAc(b1-4)GlcNAc
# Procedure, shortened: as §1
# [23] = biological target: Gal(b1-4)GlcNAc(b1-3)Gal(b1-4)GlcNAc(b1-3)[Gal(b1-4)GlcNAc(b1-3)Gal(b1-4)GlcNAc(b1-6)]GalNAc
# Procedure, shortened: as §1
# Gal3S(b1-4)GlcNAc6S = biological target: Gal3S(b1-4)GlcNAc6S
# Procedure, shortened: as §1
# [24] = biological target: GalNAc(b1-4)GlcNAc(b1-2)Man
# Procedure, shortened: as §1
# [25] = biological target: GlcNAc(a1-4)Gal(b1-4)GlcNAc(b1-3)Gal(b1-4)Glc
# Procedure, shortened: as §1
# [26] = biological target: GlcNAc(b1-2)Man(a1-3)[GlcNAc(b1-2)Man(a1-6)]Man(b1-4)GlcNAc(b1-4)[Fuc(a1-6)]GlcNAc
# Procedure, shortened: as §1
# [27] = biological target: GlcNAc(b1-2)[GlcNAc(b1-6)]Man(a1-6)[GlcNAc(b1-2)Man(a1-3)]Man(b1-4)GlcNAc(b1-4)[Fuc(a1-6)]GlcNAc
# Procedure, shortened: as §1
# [28] = biological target: GlcNAc(b1-3)Gal(b1-4)GlcNAc(b1-2)Man(a1-3)[GlcNAc(b1-3)Gal(b1-4)GlcNAc(b1-2)Man(a1-6)]Man(b1-4)GlcNAc(b1-4)[Fuc(a1-6)]GlcNAc
# Procedure, shortened: as §1
# [29] = biological target: GlcNAc(a1-4)Gal(b1-4)GlcNAc(b1-3)Gal(b1-4)GlcNAc
# Procedure, shortened: as §1
# [30] = biological target: GlcNAc(a1-4)Gal(b1-4)GlcNAc(b1-3)Gal(b1-4)GlcNAc(b1-3)Gal(b1-4)GlcNAc
# Procedure, shortened: as §1
# [31] = biological target: GlcNAc(b1-2)Man(a1-3)[GlcNAc(b1-2)Man(a1-6)]Man(b1-4)GlcNAc(b1-4)GlcNAc
# Procedure, shortened: as §1
# [32] = biological target: GlcNAc(b1-3)Gal(b1-4)GlcNAc(b1-3)Gal(b1-4)GlcNAc(b1-2)[GlcNAc(b1-3)Gal(b1-4)GlcNAc(b1-3)Gal(b1-4)GlcNAc(b1-6)]Man(a1-6)[GlcNAc(b1-3)Gal(b1-4)GlcNAc(b1-3)Gal(b1-4)GlcNAc(b1-2)Man(a1-3)]Man(b1-4)GlcNAc(b1-4)[Fuc(a1-6)]GlcNAc
# Procedure, shortened: as §1
# [33] = biological target: GlcNAc(b1-3)Gal(b1-4)GlcNAc(b1-6)[Gal(b1-3)]GalNAc
# Procedure, shortened: as §1
# GlcNAc(b1-4)GlcNAc = biological target: GlcNAc(b1-4)GlcNAc
# Procedure, shortened: as §1
# [34] = biological target: GlcNAc(b1-4)GlcNAc(b1-4)GlcNAc
# Procedure, shortened: as §1
# [35] = biological target: GlcNAc(b1-4)GlcNAc(b1-4)GlcNAc(b1-4)GlcNAc(b1-4)GlcNAc
# Procedure, shortened: as §1
# [36] = biological target: GlcNAc(b1-4)GlcNAc(b1-4)GlcNAc(b1-4)GlcNAc(b1-4)GlcNAc(b1-4)GlcNAc
# Procedure, shortened: as §1
# [37] = biological target: Man(a1-2)Man(a1-3)[Man(a1-3)[Man(a1-6)]Man(a1-6)]Man(b1-4)GlcNAc(b1-4)GlcNAc
# Procedure, shortened: as §1
# [38] = biological target: Neu5Ac(a2-3)Gal(b1-3)GlcNAc(b1-2)Man
# Procedure, shortened: as §1
# [39] = biological target: Neu5Ac(a2-3)Gal(b1-3)GlcNAc6S
# Procedure, shortened: as §1
# [40] = biological target: Neu5Ac(a2-3)Gal(b1-4)GlcNAc
# Procedure, shortened: as §1
# [41] = biological target: Neu5Ac(a2-3)Gal(b1-4)[Fuc(a1-3)]GlcNAc
# Procedure, shortened: as §1
# [42] = biological target: Neu5Ac(a2-3)Gal6S(b1-4)GlcNAc
# Procedure, shortened: as §1
# [43] = biological target: Neu5Ac(a2-6)Gal(b1-4)GlcNAc(b1-2)Man(a1-6)[Gal(b1-4)GlcNAc(b1-2)Man(a1-3)]Man(b1-4)GlcNAc(b1-4)GlcNAc
# Procedure, shortened: as §1
# [44] = biological target: Neu5Ac(a2-6)Gal(b1-4)GlcNAc(b1-3)Gal(b1-4)GlcNAc
# Procedure, shortened: as §1
# [45] = biological target: Neu5Ac(a2-6)GlcNAc(b1-4)GlcNAc(b1-4)GlcNAc
# Procedure, shortened: as §1
# [46] = biological target: Neu5Ac9Ac(a2-3)Gal(b1-4)GlcNAc
# Procedure, shortened: as §1
binder,measurement,setting,value
"LCA (Lens culinaris), P02870 (protein) MASLQTQMISFYLIFLSILLTTIFFFKVNSTETTSFSITKFSPDQKNLIFQGDGYTTKGKLTLTKAVKSTVGRALYSTPIHIWDRDTGNVANFVTSFTFVIDAPSSYNVADEFTFFIAPVDTKPQTGGGYLGVFNSKEYDKTSQTVAVEFDTFYNAAWDPSNKERHIGIDVNSIKSVNTKSWNLQNGERANVVIAFNAATNVLTVTLTYPNSLEEENVTSYTLNEVVPLKDVVPEWVRIGFSATTGAEFAAHEVHSWSFHSELGGTSSSKQAADA",glycan array binding signal (z-score),[1],-0.201
same,glycan array binding signal (z-score),[2],-0.218
same,glycan array binding signal (z-score),Fuc(a1-2)Gal(b1-4)GlcNAc,-0.217
same,glycan array binding signal (z-score),[3],-0.218
same,glycan array binding signal (z-score),[4],-0.238
same,glycan array binding signal (z-score),[5],-0.232
same,glycan array binding signal (z-score),[6],-0.257
same,glycan array binding signal (z-score),[7],-0.237
same,glycan array binding signal (z-score),[8],-0.227
same,glycan array binding signal (z-score),[9],-0.211
same,glycan array binding signal (z-score),[10],-0.231
same,glycan array binding signal (z-score),[11],-0.238
same,glycan array binding signal (z-score),[12],-0.231
same,glycan array binding signal (z-score),[13],-0.238
same,glycan array binding signal (z-score),[14],-0.235
same,glycan array binding signal (z-score),[15],4.72
same,glycan array binding signal (z-score),[16],-0.225
same,glycan array binding signal (z-score),[17],-0.205
same,glycan array binding signal (z-score),[18],4.42
same,glycan array binding signal (z-score),[19],4.2
same,glycan array binding signal (z-score),[20],3.87
same,glycan array binding signal (z-score),[21],3.85
same,glycan array binding signal (z-score),[22],-0.192
same,glycan array binding signal (z-score),[23],0.058
same,glycan array binding signal (z-score),Gal3S(b1-4)GlcNAc6S,-0.227
same,glycan array binding signal (z-score),[24],-0.199
same,glycan array binding signal (z-score),[25],-0.135
same,glycan array binding signal (z-score),[26],5.54
same,glycan array binding signal (z-score),[27],8.45
same,glycan array binding signal (z-score),[28],5.29
"AAA (Anguilla anguilla), Q7SIC1 (protein) VIPEGYTQENVAVRGKATQSAQLRGEHAANSEASNAIDGNRDSNFYHGSCTHSSGQANPWWRVDLLQVYTITSVTITNRGDCCGERISGAEINIGQHLASNGVNNPECSVIGSMATGETKTFHCPAPMIGRYVVTYLPTSESLHLCEVEVNVDKPAAA",glycan array binding signal (z-score),[29],1.96
same,glycan array binding signal (z-score),[30],2.29
same,glycan array binding signal (z-score),[31],-0.274
same,glycan array binding signal (z-score),[32],0.944
same,glycan array binding signal (z-score),[33],-0.298
same,glycan array binding signal (z-score),GlcNAc(b1-4)GlcNAc,2.2
same,glycan array binding signal (z-score),[34],5.55
same,glycan array binding signal (z-score),[35],7.88
same,glycan array binding signal (z-score),[36],6.77
same,glycan array binding signal (z-score),[37],-0.106
same,glycan array binding signal (z-score),[38],-0.023
same,glycan array binding signal (z-score),[39],0.003
same,glycan array binding signal (z-score),[40],-0.086
same,glycan array binding signal (z-score),[41],-0.098
same,glycan array binding signal (z-score),[42],-0.179
same,glycan array binding signal (z-score),[43],-0.183
same,glycan array binding signal (z-score),[44],-0.202
same,glycan array binding signal (z-score),[45],2.46
same,glycan array binding signal (z-score),[46],-0.102
